Laboratory results reported in the supplement of paper PMC6555819.

Experiments:
Experiment in all cases: PBM binding z-score (relative to random genomic background probes); higher = stronger binding; sequences stand for … in GC…GCGATTGACAGCGTAGAATGAAGG
[1] = system: RARb homodimer (NR concentration 270 nM)
Summary of the method: (§1)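 Random background probes are the reference for binding z-scores. These scores derive from regression-normalized fluorescence on custom Agilent 4×180K protein-binding microarrays incubated 1 h with ligand-free nuclear receptor dimers. Binding was detected with antibodies against each partner (one per run).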

[2] = system: RARg:RXRa (NR concentration 270 nM, RXRa partner concentration 90 nM)
Summary of the method: as §1

[3] = system: RARg homodimer (NR concentration 270 nM)
Summary of the method: as §1

[4] = system: RXRa DBDmut IVT, anti-RXR (DBD mutation: RXRa K156A/R161A, NR concentration 90 nM)
Summary of the method: as §1

[5] = system: RXRa homodimer (NR concentration 180 nM)
Summary of the method: as §1

[6] = system: THRa:RXRa (NR concentration 90 nM, RXRa partner concentration 90 nM)
Summary of the method: as §1

[7] = system: THRa homodimer (NR concentration 90 nM)
Summary of the method: as §1

[8] = system: VDR:RXRa (NR concentration 270 nM, RXRa partner concentration 90 nM)
Summary of the method: as §1

[9] = system: VDR homodimer (NR concentration 270 nM)
Summary of the method: as §1

| Sequence | PBM binding z-score [1] | PBM binding z-score [2] | PBM binding z-score [3] | PBM binding z-score [4] | PBM binding z-score [5] | PBM binding z-score [6] | PBM binding z-score [7] | PBM binding z-score [8] | PBM binding z-score [9] |
| --- | --- | --- | --- | --- | --- | --- | --- | --- | --- |
| ATCGAAAGGTCGAGGTCAGTATAGAGAAAGGGAA | 4.73 | 5.69 | 6.16 | 2.01 | 5.46 | 3.84 | 1.93 | 4.49 | 2.73 |
| ATCGAAAGGCCGACGAGGTGAGTATACACCGTTT | 0.596 | 0.783 | 1.08 | -0.604 | 0.344 | 1.5 | 0.378 | 0.176 | -0.425 |
| CCTAGTTGGTCGGGAGGTCACACACCGGATATGA | 4.12 | 4.67 | 3.83 | 0.718 | 5.07 | 3.56 | 2.93 | 3.78 | 3.06 |
| GCTAGTTGGTCAGCAAAAGGTCACACACCGGTCG | 5.34 | 5.94 | 5.62 | -0.0302 | 6.14 | 3.41 | 1.55 | 4.13 | 1.55 |
| CAAACTAGGTCATGGTCAAAGTCGGTTTGTGCCA | 3.44 | 3.83 | 4.77 | 1.45 | 3.08 | 3.04 | 1.5 | 2.18 | 1.15 |
| CGATCGAGGGCATGAGTTGATAGCAAATGCCGAT | 0.615 | 1.06 | 1.18 | 1.75 | 0.725 | 1.04 | -0.645 | 0.973 | 1.5 |
| ATCGAAAGGTCGAAGGCGAGTATACCCACCCGAA | 2.23 | 3.79 | 3.68 | 0.777 | 3.64 | 1.75 | -0.359 | 2.22 | 0.879 |
| ATACCAAGGGGATCGTGAGGTCGTTGATACTAAC | 1.03 | 0.522 | 0.278 | 0.533 | 0.933 | 2.89 | 1.66 | 1.88 | 2.27 |
| CCTACTGGGCCACGAAAGGTCATTGGTTCAGTGA | 4.95 | 4.88 | 4.56 | 0.546 | 5.25 | 3.8 | 1.18 | 4.55 | 3.08 |
| AGAACGAGGACAATGAGTTGATAGCACGGGTGGC | 0.202 | 0.444 | 1.06 | 1.31 | 0.454 | 2.19 | 1.15 | 1.75 | 2.33 |
| AGAATGAGGTTATGCGTAGATCAGGGAAGAAAGT | 0.687 | 1.51 | 1.09 | 1.23 | 1.99 | 2.24 | 0.599 | 1.15 | 0.644 |
| CAAACTAGGTCAAAGGACAAAGTCGAGCCAACCA | 3.11 | 4.32 | 4.77 | 1.7 | 3.31 | 2.92 | 0.809 | 1.96 | 0.753 |
| ATCGAAAGATCGAGGTGAGTATAGAGAAAGGGAA | -0.0948 | 0.227 | 0.358 | -0.896 | 0.294 | 0.955 | 0.245 | -0.327 | -0.151 |
| GCTATTAGTTGGAAGGGCAACCGAATGATTCTCG | 0.941 | 0.317 | 0.522 | 0.581 | 0.0792 | -0.126 | -0.242 | -0.223 | -0.28 |
| TCTGCAAGGTCAACGATGGTCAGCTAATCTGCTA | 4.58 | 6.12 | 6.75 | 2.83 | 5.75 | 4.24 | 2.36 | 4.53 | 1.62 |
| CGTCCAAGGTCTGCAGGTCAGTGAAAGCGACGTG | 2.06 | 1.26 | 1.8 | 0.0779 | 0.794 | 1.12 | -0.0329 | -0.117 | -0.462 |
| TCTCGGAGGACACGAAGGTAAGAGCTTTCCAGAG | 0.164 | 0.396 | 1.27 | 0.371 | -0.0884 | 1.18 | 0.0809 | -0.386 | -0.641 |
| CCTAGCAGGCCAATCTGGGTCACTCAAGGCTTGA | 2.33 | 1.22 | 1.57 | 0.0731 | 0.984 | 3.9 | 0.369 | 0.724 | 0.000728 |
| TCTTGTAGATCAGCATGTTAAGAAAGCTGGCCAA | -0.787 | -0.255 | -0.411 | 0.518 | -0.151 | -0.548 | -0.975 | 0.172 | -0.468 |
| ATACCAAGGTGATCGAGAGGTCGTTGATACTAAC | 1.77 | 2.91 | 1.06 | 0.829 | 1.71 | 2.59 | 0.902 | 3.02 | 1.98 |
| CCTTACGGGTCACCGACAGGTTATAGCATTTGGA | 3.79 | 6.61 | 5.55 | 1.12 | 6.11 | 3.23 | 0.772 | 4.44 | 1.09 |
| TCTCCGAGGACACGAAGGTCAGAGCTTTCCAGAG | 3.51 | 3.46 | 4.49 | 0.665 | 2.02 | 3.74 | 2.44 | 2.69 | 1.76 |
| CCTTACGGGTCACTCCAGATTATAGCATCGGAGT | 2.58 | 4.16 | 3.98 | 1.28 | 3.98 | 2.65 | 0.098 | 2.72 | 1.39 |
| TTACCAAGGTGAGCTGAGGTTGTTGATCCAACTC | 0.122 | -0.185 | 0.109 | -0.414 | -0.0103 | 3.29 | 0.439 | 0.678 | -0.373 |
| CCTAGTTGGTCAGGCGGTCACACACCGGATATGA | 2.12 | 1.41 | 1.67 | -0.336 | 0.344 | 0.232 | 0.129 | 0.0126 | 0.3 |
| TCTTGTAGATCTAGCAGGTTAAGAAAGCCTGAGT | 0.195 | -0.205 | -0.19 | 0.705 | 0.231 | 0.286 | -0.115 | 0.391 | -0.0564 |

| Sequence | PBM binding z-score [1] | PBM binding z-score [2] | PBM binding z-score [3] | PBM binding z-score [4] | PBM binding z-score [5] | PBM binding z-score [6] | PBM binding z-score [7] | PBM binding z-score [8] | PBM binding z-score [9] |
| --- | --- | --- | --- | --- | --- | --- | --- | --- | --- |
| ATCTGTAGGTAACCAAGTTCAGTGAATGCCGAAC | 1.32 | 0.689 | 0.722 | 0.655 | 0.689 | 1.26 | 0.246 | 4.63 | 2.56 |
| ATCTTTAGGTAACAAGTTCAGTGAAAGAGAGGAC | 2.04 | 1.56 | 1.48 | 1.65 | 0.993 | 2.13 | 1.4 | 1.81 | 2.79 |
| CCGACTGGGGCATAAAGGTTACCATACCATCCGG | 2.16 | 1.92 | 1.79 | -0.788 | 1.63 | 1.19 | -0.376 | 1.4 | 0.423 |
| TCGAGTAGGTTAATCGGGGCATTCAGCCAACATA | 0.592 | 0.49 | 0.334 | 0.443 | 0.518 | 1.99 | -0.373 | 3.59 | 0.184 |
| CGAACTAGGTCATTGACAGGACAGTTAATAGTAA | 2.42 | 4.65 | 4.41 | 2.52 | 2.86 | 2.77 | 0.893 | 2.16 | 1.27 |
| CCGAATGGGGCAAAGGTTACCATACTCAGTACGA | 2.37 | 3.65 | 1.72 | 0.549 | 4.27 | 1.86 | -0.191 | 1.77 | 0.204 |
| TATACAGGGTCAAAGGCCAGAGCACGAATGTCGA | 3.57 | 5.66 | 5.23 | 3.1 | 6.87 | 3.46 | 0.672 | 4.37 | 2.9 |
| CTAACTAGGTCAAAGGTCAAAGTCGAGCCAACCA | 4.93 | 8.93 | 7.64 | 2.72 | 10.3 | 4.84 | 1.59 | 6.59 | 3.19 |
| CAAACTAGGTCAAAGATCAAAGTCGAGCCAACCA | 2.5 | 4.93 | 4.62 | 1.97 | 5.28 | 2.9 | 0.494 | 2.52 | 0.479 |
| ACATGTAGGTTAGCTGGGGTCATTCAGACTAGGC | 3.72 | 4.24 | 2.97 | 2.34 | 5.59 | 5.12 | 3.49 | 6.43 | 5.66 |
| CCGACTGGGGCAACGTTACCATAACGCACAGCCA | -0.0419 | 0.137 | 0.521 | -0.207 | -0.126 | -0.262 | -0.261 | -0.557 | -0.403 |
| GCTAGTTGGTCAGTGAAAGGTCACACACCGGTCG | 4.96 | 5.66 | 4.94 | 0.305 | 5.62 | 3.42 | 1.71 | 4.14 | 1.73 |
| ATATGCAGGTTAAGGGTCATTCAGGTTGGTTCGC | 3.97 | 4.66 | 3.52 | 2.24 | 6.59 | 3.64 | 1.26 | 5.68 | 4.45 |
| CTACCAAGGTGAACAACGTCGTTGATTACTATTC | 0.607 | 0.832 | 0.962 | 0.685 | 0.887 | 1.79 | 0.72 | 0.38 | -0.472 |
| TCATATTGGTAAACAGGTGAAAGTCCGTAAGTTA | 0.882 | 0.412 | 0.0109 | 1.5 | 0.951 | 0.634 | 0.5 | 1.08 | 0.487 |
| TCATACAGGTAAATGCTAGGTGAAAGTCCGATCT | 0.654 | 0.462 | 0.278 | 1.48 | 0.593 | 1.47 | 0.878 | 0.69 | 0.146 |
| TGTCAAAGTTCAACGGTAACGTAAGTATCCACAC | 3.79 | 5.69 | 6.35 | 4.26 | 5.2 | 1.98 | -0.415 | 4.79 | 3.5 |
| ATCCCTAGGTAAAGTTCAGTGAAAGATCGATAGA | 2.36 | 1.81 | 1.95 | 1.28 | 1.16 | 1.07 | 0.22 | 1.37 | 2.35 |
| TTACCAACGTGAAAGGTCGTTGATGCACGCCTTG | 1.63 | 1.54 | 0.872 | 0.467 | 2.73 | 1.35 | -0.282 | 1.74 | 1.13 |
| TCTGCTAGGTCAACGGTGGTCAGCTAATCTGCTA | 3.48 | 4.11 | 4.99 | 1.01 | 2.54 | 3.46 | 0.796 | 1.95 | -0.606 |
| TGTAGCAGGCCAGAGGGTCACTCAAGAGGTACGG | 2.85 | 2.8 | 2.7 | -1.32 | 2.64 | 1.59 | -0.464 | 1.46 | 0.427 |
| GGAACGAGGGCAAAGTTGATAGAATCTGTCGACG | 1.19 | 2.18 | 1.77 | 2.54 | 2.06 | 1.39 | -0.286 | 1.34 | 1.42 |
| TCATATAGGTCAATGCTAGGTGAAAGTCCGATCT | 3.86 | 5.46 | 5.11 | 2.09 | 4.2 | 3.7 | 0.903 | 2.9 | 0.879 |
| GCTGCTAGGTCAACTGATGGTCAGTTAAAGCTCG | 3.55 | 5.17 | 5.45 | 1.51 | 2.85 | 3.15 | 1.05 | 1.85 | -0.147 |
| CCTTACGGGTCACTACAGGTTATAGCATCGGAGT | 3.27 | 4.6 | 4.47 | 1.7 | 4.64 | 4.19 | -0.0959 | 4.06 | 1.31 |
| GCAGACAGGTGAAACGCAGGTGACTCAGGGTGGC | 0.561 | 1.85 | 0.482 | -0.723 | 0.927 | 1.56 | -0.166 | -0.335 | -0.391 |
